PubChem BioAssay (EPA / NIEHS)
Active and inactive are the calls of the source. How the source made its calls: active means hit-call score of the fitted dose curve at least 0.9, where 1 is the maximum; inactive means score below 0.9.

What was measured:
Conditions in all cases: mRNA level, 48 h; actives raise or lower the signal
[1] = read-out: MicroRNA 122 (MIR122), gene 406906; assay: LTEA_HepaRG_MIR122: Life Technologies and Expression Analysis (LTEA) Assay for MicroRNA 122 (MIR122) using HepaRG (AID 2283516); further: the transcript read is the microRNA miR-122
In short: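 Expression measured by microfluidic qRT-PCR with three housekeeping genes for normalisation, after 48 h treatment of HepaRG cultures. Eight concentrations (top 100 uM, half-log steps, 0.5% DMSO vehicle) in duplicate; gain or loss fitted relative to vehicle.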

[2] = read-out: matrix metalloproteinase-10 (MMP10), MMP10 (gene 4319); assay: LTEA_HepaRG_MMP10: Life Technologies and Expression Analysis (LTEA) Assay for matrix metalloproteinase-10 (MMP10) using HepaRG (AID 2283517)
In short: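 Expression measured by TaqMan qRT-PCR with ACTB/GAPDH/POLR2A normalisation after 48 h chemical exposure of HepaRG cells. Eight half-log concentrations, top 100 uM, 0.5% DMSO vehicle, duplicates; gain or loss fitted against vehicle.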

[3] = read-out: MYC, MYC (gene 4609); assay: LTEA_HepaRG_MYC: Life Technologies and Expression Analysis (LTEA) Assay for MYC using HepaRG (AID 2283518)
In short: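 HepaRG, ~100,000 cells/well, collagen I; 48 h plating; serum-free induction medium; 48 h dosing, duplicate, 100 uM top, half-log, 0.5% DMSO; total RNA → qRT-PCR MYC; gain/loss fit vs DMSO.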

[4] = read-out: matrix metalloproteinase-3 (MMP3), MMP3 (gene 4314); assay: LTEA_HepaRG_MMP3: Life Technologies and Expression Analysis (LTEA) Assay for matrix metalloproteinase-3 (MMP3) using HepaRG (AID 2283519)
In short: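 Fluidigm-based TaqMan qRT-PCR, normalized to ACTB, GAPDH and POLR2A and fitted bidirectionally versus 0.5% DMSO, measured transcript levels. Treatment: duplicate 48 h exposures of HepaRG cells, ~100,000/well, to eight half-log concentrations topping at 100 uM.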

[5] = read-out: Paternally Expressed 10 (PEG10), PEG10 (gene 23089); assay: LTEA_HepaRG_PEG10: Life Technologies and Expression Analysis (LTEA) Assay for Paternally Expressed 10 (PEG10) using HepaRG (AID 2283520)
In short: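 PEG10 transcript measured by Fluidigm qRT-PCR, normalized to three housekeeping genes, in HepaRG cells treated 48 h (highest 100 uM, half-log steps, 0.5% DMSO vehicle). Cells plated 48 h before switching to serum-free induction medium.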

[6] = read-out: Protein phosphatase 2A (PPP2R4), PTPA (gene 5524); assay: LTEA_HepaRG_PPP2R4: Life Technologies and Expression Analysis (LTEA) Assay for Protein phosphatase 2A (PPP2R4) using HepaRG (AID 2283522)
In short: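 Expression was quantified by Fluidigm qRT-PCR normalised to three housekeeping genes after 48 h treatment. Human HepaRG cells received an 8-point series from 100 µM downward by half-logs, in duplicate with 0.5% DMSO vehicle and 1 mM phenobarbital as induction control.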

[7] = read-out: Phosphatase and tensin (PTEN), PTEN (gene 5728); assay: LTEA_HepaRG_PTEN: Life Technologies and Expression Analysis (LTEA) Assay for Phosphatase and tensin (PTEN) using HepaRG (AID 2283523)
In short: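 Read-out: TaqMan qRT-PCR of PTEN transcript, normalized to three housekeeping genes, fitted in both directions against 0.5% DMSO. Differentiated human HepaRG cultures received chemicals for 48 h, eight-point half-log series topping at 100 uM.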

[8] = read-out: solute carrier (SLC22A1), SLC22A1 (gene 6580); assay: LTEA_HepaRG_SLC22A1: Life Technologies and Expression Analysis (LTEA) Assay for solute carrier (SLC22A1) using HepaRG (AID 2283524)
In short: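 Transcript level of SLC22A1 quantified by qRT-PCR (normalized to three housekeeping genes) after 48 h chemical exposure of HepaRG cells, eight concentrations up to 100 µM, half-log steps, 0.5% DMSO vehicle. Gain or loss relative to DMSO fitted bidirectionally.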

[9] = read-out: Pyruvate Dehydrogenase Kinase 4 (PDK4), PDK4 (gene 5166); assay: LTEA_HepaRG_PDK4: Life Technologies and Expression Analysis (LTEA) Assay for Pyruvate Dehydrogenase Kinase 4 (PDK4) using HepaRG (AID 2283525)
In short: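 Readout is qRT-PCR of PDK4 transcript, normalized to three housekeeping genes, with bidirectional fitting against 0.5% DMSO vehicle. Differentiated HepaRG cells were treated 48 h in serum-free induction medium, duplicate wells, eight-point half-log series topping at 100 uM.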

[10] = read-out: NAD(P)H dehydrogenase [quinone] 1 (NQO1), NQO1 (gene 1728); assay: LTEA_HepaRG_NQO1: Life Technologies and Expression Analysis (LTEA) Assay for NAD(P)H dehydrogenase [quinone] 1 (NQO1) using HepaRG (AID 2283526)
In short: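 NQO1 transcript induction or loss measured by TaqMan qRT-PCR, referenced to three housekeeping genes and fitted bidirectionally against 0.5% DMSO. HepaRG cultures exposed 48 h, duplicate, eight-point half-log series, top 100 uM.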

[11] = read-out: Nuclear factor erythroid 2-related factor 2 (Homo sapiens) (UniProt Q16236); assay: LTEA_HepaRG_NFE2L2: Life Technologies and Expression Analysis (LTEA) Assay for Nuclear factor erythroid 2-related factor 2 (NFE2L2) Transcription Factor using HepaRG (AID 2283527);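 further: TaqMan qRT-PCR transcript level normalised to ACTB GAPDH and POLR2A housekeeping genes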
In short: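 NFE2L2 transcript level was read by qRT-PCR (housekeeping ACTB/GAPDH/POLR2A normalisation) after 48 h chemical treatment of HepaRG in serum-free induction medium. Duplicate 8-point half-log curves, top 100 uM, 0.5% DMSO vehicle; up- or down-regulation fitted against vehicle.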

[12] = read-out: succinate dehydrogenase complex iron sulfur subunit B (SDHB), SDHB (gene 6390); assay: LTEA_HepaRG_SDHB: Life Technologies and Expression Analysis (LTEA) Assay for succinate dehydrogenase complex iron sulfur subunit B (SDHB) using HepaRG (AID 2283528)
In short: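 A human HepaRG culture in serum-free induction medium received test chemicals for 48 h over an eight-point range capped at 100 uM. SDHB expression change was quantified by qRT-PCR.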

[13] = read-out: Signal transducer and activator of transcription 3 (Homo sapiens) (UniProt P40763); assay: LTEA_HepaRG_STAT3: Life Technologies and Expression Analysis (LTEA) Assay for Signal transducer and activator of transcription (STAT3) using HepaRG (AID 2283529)
In short: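 STAT3 transcript quantified by qRT-PCR against three housekeeping genes (ACTB, GAPDH, POLR2A), fitted both directions relative to DMSO. HepaRG cultures exposed 48 h to eight half-log concentrations, top 100 uM, 0.5% DMSO, serum-free induction medium.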

[14] = read-out: solute carrier (SLCO1B1), SLCO1B1 (gene 10599); assay: LTEA_HepaRG_SLCO1B1: Life Technologies and Expression Analysis (LTEA) Assay for solute carrier (SLCO1B1) using HepaRG (AID 2283530)
In short: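 HepaRG, serum-free induction medium, 48 h dosing, 8-pt half-log from 100 uM, 0.5% DMSO vehicle, duplicates. Readout: SLCO1B1 mRNA, qRT-PCR, ACTB/GAPDH/POLR2A normalization; up or down fit vs DMSO.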

[15] = read-out: sulfotransferase 2A1 (SULT2A1), SULT2A1 (gene 6822); assay: LTEA_HepaRG_SULT2A1: Life Technologies and Expression Analysis (LTEA) Assay for sulfotransferase 2A1 (SULT2A1) using HepaRG (AID 2283531)
In short: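 Transcript levels of SULT2A1, quantified by qRT-PCR and normalized to three housekeeping genes, serve as the readout. Human HepaRG cultures receive test chemicals for 48 h at up to 100 uM in half-log steps, with 0.5% DMSO vehicle.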

[16] = read-out: Transforming Growth Factor (TGFA), TGFA (gene 7039); assay: LTEA_HepaRG_TGFA: Life Technologies and Expression Analysis (LTEA) Assay for Transforming Growth Factor (TGFA) using HepaRG (AID 2283532)
In short: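 TGFA transcript quantified by qRT-PCR (Fluidigm arrays) against three housekeeping genes, after 48 hours chemical treatment of HepaRG cells. Top concentration 100 uM with half-log dilutions, 8 points, duplicates, 0.5% DMSO.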

[17] = read-out: Transforming Growth Factor (TGFB1), TGFB1 (gene 7040); assay: LTEA_HepaRG_TGFB1: Life Technologies and Expression Analysis (LTEA) Assay for Transforming Growth Factor (TGFB1) Transporter using HepaRG (AID 2283533)
In short: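 HepaRG, 48 h post-plating, switched to serum-free induction medium; chemicals 100 uM top, half-log, 8 pts, 0.5% DMSO, dup; 48 h exposure; RNA → Fluidigm TaqMan qRT-PCR; norm ACTB/GAPDH/POLR2A; bidirectional fit vs DMSO.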

[18] = read-out: TIMP1, TIMP1 (gene 7076); assay: LTEA_HepaRG_TIMP1: Life Technologies and Expression Analysis (LTEA) Assay for TIMP1 using HepaRG (AID 2283534);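 further: TaqMan qRT-PCR signal normalized to ACTB GAPDH and POLR2A housekeeping genes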
In short: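 Readout is TIMP1 mRNA level measured by qRT-PCR and normalized to three housekeeping genes. Human HepaRG cells were treated for 48 h in duplicate at eight concentrations up to 100 uM (0.5% DMSO); gain or loss fitted against DMSO.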

[19] = read-out: Tumor necrosis factor receptor 1 (TNFRSF1A), TNFRSF1A (gene 7132); assay: LTEA_HepaRG_TNFRSF1A: Life Technologies and Expression Analysis (LTEA) Assay for Tumor necrosis factor receptor 1 (TNFRSF1A) using HepaRG (AID 2283535)
In short: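 Read-out is TNFRSF1A transcript level by TaqMan qRT-PCR, normalized to three housekeeping genes, scored as gain or loss of signal versus 0.5% DMSO. Human HepaRG cells received test chemicals for 48 h at up to 100 uM (half-log series).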

[20] = read-out: Thyroid Hormone Responsive (THRSP), THRSP (gene 7069); assay: LTEA_HepaRG_THRSP: Life Technologies and Expression Analysis (LTEA) Assay for Thyroid Hormone Responsive (THRSP) using HepaRG (AID 2283536)
In short: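 THRSP transcript quantified by Fluidigm qRT-PCR against three housekeeping genes after 48 h chemical exposure of HepaRG cells in serum-free induction medium; eight-point half-log series, top 100 uM, 0.5% DMSO vehicle, duplicate wells.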

Measured: outcome

Chain of Signal transducer and activator of transcription 3 (Homo sapiens) (P40763 whole entry, looked up): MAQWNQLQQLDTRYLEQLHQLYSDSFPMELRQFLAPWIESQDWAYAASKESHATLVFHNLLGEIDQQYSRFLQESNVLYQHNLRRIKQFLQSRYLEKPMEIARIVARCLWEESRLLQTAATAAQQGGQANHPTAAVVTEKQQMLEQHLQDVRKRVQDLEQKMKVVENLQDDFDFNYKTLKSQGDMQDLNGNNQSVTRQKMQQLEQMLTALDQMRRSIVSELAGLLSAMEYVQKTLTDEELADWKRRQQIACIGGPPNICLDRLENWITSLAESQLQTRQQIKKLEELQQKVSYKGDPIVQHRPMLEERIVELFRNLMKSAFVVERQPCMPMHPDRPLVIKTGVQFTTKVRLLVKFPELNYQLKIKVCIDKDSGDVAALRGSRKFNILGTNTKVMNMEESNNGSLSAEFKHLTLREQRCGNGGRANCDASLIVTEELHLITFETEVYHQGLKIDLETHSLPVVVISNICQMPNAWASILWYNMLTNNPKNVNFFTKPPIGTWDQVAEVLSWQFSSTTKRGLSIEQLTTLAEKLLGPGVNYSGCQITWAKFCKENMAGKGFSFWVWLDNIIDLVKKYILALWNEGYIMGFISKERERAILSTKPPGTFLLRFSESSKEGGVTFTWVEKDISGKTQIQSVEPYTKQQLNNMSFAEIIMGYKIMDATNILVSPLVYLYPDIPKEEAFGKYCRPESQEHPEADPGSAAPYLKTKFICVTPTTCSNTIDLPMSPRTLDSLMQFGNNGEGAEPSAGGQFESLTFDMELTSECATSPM
Chain of Nuclear factor erythroid 2-related factor 2 (Homo sapiens) (Q16236 whole entry, looked up): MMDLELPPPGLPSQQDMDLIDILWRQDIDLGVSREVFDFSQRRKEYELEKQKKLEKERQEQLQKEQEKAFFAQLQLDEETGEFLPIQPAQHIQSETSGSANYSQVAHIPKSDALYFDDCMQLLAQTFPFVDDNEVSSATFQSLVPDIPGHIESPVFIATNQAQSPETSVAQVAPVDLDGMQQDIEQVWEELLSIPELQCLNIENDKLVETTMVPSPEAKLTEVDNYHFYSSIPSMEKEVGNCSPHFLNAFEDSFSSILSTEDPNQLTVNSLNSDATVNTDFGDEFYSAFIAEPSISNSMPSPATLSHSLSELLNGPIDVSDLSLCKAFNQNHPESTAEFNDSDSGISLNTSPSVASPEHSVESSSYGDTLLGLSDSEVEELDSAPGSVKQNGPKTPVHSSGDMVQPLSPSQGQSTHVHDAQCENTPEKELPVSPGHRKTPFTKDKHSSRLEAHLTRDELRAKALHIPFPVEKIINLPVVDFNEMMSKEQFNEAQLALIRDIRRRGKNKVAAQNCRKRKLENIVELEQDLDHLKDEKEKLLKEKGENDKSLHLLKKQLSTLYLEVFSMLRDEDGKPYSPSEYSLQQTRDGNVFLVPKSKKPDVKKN

N#CCCCCC#N
inactive: all assays above
